Source: PubChem (several laboratories)
Most compounds without a hit are left out; they make up all but 0.79% or so of the library.
phage Ecoli inh: E. coli growth loss with phage present; growth absorbance; inhibition, % at 11.9 µM; 360,000 tested, 0.26% active; AID 651602; in the data active means inhibition above about 11%
E coli growth-1: E. coli growth inhibition | Escherichia coli growth, OD600, 23 h; stronger effect = lower value | OD600 absorbance (test concentration not listed) | 330,000 tested, 0.21% active;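 active means OD600 absorbance below the run mean of sample wells minus 3.6 SD, in any replicate, cut at about 0.56 in these data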
E coli growth-2: counter-screen for AddAB inhibitors: E. coli growth inhibition | E. coli V3065 growth, OD600 absorbance, 18 h | inhibition, % at 11.9 µM | 330,000 tested, 0.27% active;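 active means inhibition above the campaign's mean inhibition across all tested compounds plus 3 SD, cut at about 9.9% in these data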;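 further: uninfected addAB+ strain grown without phage in ampicillin broth; 0% = DMSO wells and 100% = ciprofloxacin 0.95 µg/ml wells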
Tat export inh: blocks Tat-dependent protein export in E. coli; E. coli MC4100 TorA-mCherry Tat export, fluorescence; inhibition, % at 10 µM; 340,000 tested, 0.036% active; AID 488895;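 active means mean replicate inhibition at least 50% and at least half of replicates individually reaching 50%; inconclusive means only one of the two criteria met; inactive means neither criterion met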;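 further: exported cargo escapes ClpAP degradation while cytoplasmic cargo is degraded and loses fluorescence; 0% = median of neutral control wells and 100% = median of NaSCN control wells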
AI-2 QS mod: modulators of Vibrio harveyi AI-2 quorum sensing system; activity change, % at 7.5 µM; 300,000 tested, 0.4% active; Vibrio harveyi JMH597 AI-2 luminescence/OD600 ratio, 9 h; stronger effect = lower value; strain lacks LuxN and CqsS sensors; 0 = neutral-control median; in the data active means activity change below about -75%, passing the limit was not always enough; inconclusive means no clear call, values can overlap the other calls;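 further: luminescence divided by OD600 gain over 9 h not by final OD600 alone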
AddAB inh: less growth of phage-infected E. coli with AddAB; E. coli expressing H. pylori AddAB, absorbance growth; inhibition, % at 11.9 µM; 330,000 tested, 0.29% active; AID 435030; in the data active means inhibition above about 12%;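 further: 0% = vehicle wells of infected cells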
* marks the source's active call; other numbers are inactive results; i = inactive; ? = inconclusive; nt = no result shown.

SMILES | phage Ecoli inh | E coli growth-1 | E coli growth-2 | Tat export inh | AI-2 QS mod | AddAB inh
O=C1/C(=C/c2ccc([N+](=O)[O-])cc2)Oc2cc(O)ccc21 | 0.7 | 0.641 | nt | -6.5 | -82.8* | nt
O=C(N/N=C/c1cc(Br)cc(Br)c1O)c1ccncc1 | 7.6 | nt | -3.6 | nt | -84.3* | 2.6
CCOC(=O)c1cc(CC)sc1N=CC1=C(O)CCCC1=O | nt | 0.66 | nt | nt | nt | nt
COC(=O)c1ccc2[nH]c3cccc(C(=Cc4ccccc4)c4ccccc4)c3c2c1 | nt | 0.742 | nt | nt | nt | nt
O=S(=O)(NCCSc1ccc(Cl)cc1)c1ccc(F)cc1 | 3.3 | 0.624 | 1.2 | 12.4 | -55.6 | 2.4
CC1CN=C(N(C)C)N1CCCC1CCCCC1 (configuration not stated) | nt | 0.69 | nt | nt | nt | nt
O=C(NC(=S)NNC(=O)c1ccco1)c1ccccc1 | -4.0 | 0.508* | -6.5 | 0.3 | ? | -7.8
CCOc1ccc(N(CC(=O)Nc2ccc(C)cc2)S(=O)(=O)c2c(C)noc2C)cc1 | 18.0* | 0.757 | 0.4 | 12.2 | 21.7 | 4.0
O=C1C=CCC(C=Cc2ccccc2)O1 (configuration not stated) | nt | 0.664 | nt | nt | nt | nt
Cc1ccc(C(=O)NC(=S)NNC(=O)c2ccccc2)cc1 | 3.2 | 0.649 | -0.7 | 0.4 | -150.5* | 2.8
COc1ccc(-c2nnc(NC(=O)c3ccc([N+](=O)[O-])o3)o2)c(OC)c1 | 1.9 | 0.645 | -1.7 | 0.8 | -88.3* | 2.0
O=C(N/N=C/c1cc(Cl)cc(Cl)c1O)c1ccncc1 | 3.3 | nt | -2.5 | 1.0 | -84.8* | -0.6
O=C(CCC(=O)c1ccc(F)cc1)Nc1cc(Cl)cc(Cl)c1 | 2.8 | 0.741 | -0.3 | 3.0 | -79.1* | 4.0
Oc1c(C(c2cccs2)N2CCN(c3ccccc3)CC2)ccc2cccnc12 (configuration not stated) | nt | nt | 9.3 | nt | nt | 11.7
O=Cc1ccc(O)c2ncccc12 | nt | 0.093* | nt | 0.3 | 13.5 | nt
O=C(COc1ncnc2ccccc12)Nc1ccc(S(=O)(=O)N2CCOCC2)cc1 | 2.2 | 0.64 | -1.1 | -5.2 | -92.1* | -1.4
O=C(Cn1c(CO)nc2ccccc21)NCCc1ccc(F)cc1 | 4.2 | 0.685 | 10.4* | 2.1 | 6.8 | 10.4
NC(=NOC(=O)c1ccc([N+](=O)[O-])cc1)c1ccc(Br)cc1 | nt | 0.694 | nt | nt | nt | nt
Oc1ccc2ccccc2c1C=NNc1nnc(-c2ncc[nH]2)c2ccccc12 | nt | 0.674 | nt | nt | nt | nt
NS(=O)(=O)c1ccc(-c2ccc(/C=C3\C(=O)Nc4ccccc43)o2)cc1 | nt | nt | -1.2 | nt | 13.1 | 3.5
Cc1ccc(Sc2ccc(/C=N/O)cc2[N+](=O)[O-])cc1 | -0.3 | nt | -0.9 | 26.2 | -76.3* | 3.6
CC(=O)Nc1ccc(OCC(=O)N2CCc3ccccc3C2)cc1 | 0.6 | 0.689 | 2.0 | 0.5 | 21.2 | 0.8
COc1ccc(C(=O)NNC(=S)NC(=O)c2cccs2)cc1 | 3.0 | nt | 0.1 | -12.1 | -81.5* | 6.3
Cc1nnc(SCC2=C(C(=O)O)N3C(=O)C(NC(=O)COc4ccc(F)cc4)C3SC2)s1 (configuration not stated) | 3.0 | 0.546* | -2.8 | -1.6 | nt | 1.4
Cc1cccc(-c2nnc(NC(=O)c3ccc(Cl)cc3)o2)c1 | -2.3 | 0.517* | -0.5 | -0.6 | 62.0 | 2.6
SMILES | phage Ecoli inh | E coli growth-1 | E coli growth-2 | Tat export inh | AI-2 QS mod | AddAB inh
COc1ccc(CCC(=O)Nc2cccc(Cl)c2)cc1 | 3.4 | 0.673 | -1.8 | -2.8 | -82.9* | -0.9
NC(=NCc1ccc2c(c1)OCO2)NC(=O)c1ccccc1 | 6.4 | 0.657 | nt | 0.5 | -77.2* | nt
c1ccc(CCNc2ccnc3cc4ccccc4cc23)cc1 | 2.6 | 0.497* | nt | 1.8 | 23.9 | nt
O=C(Nc1ccn(Cc2ccc(Cl)cc2)n1)c1ccccc1 | 5.2 | 0.663 | 2.4 | -6.1 | -87.4* | 2.5
O=c1[nH]sc2ccccc12 | 3.6 | 0.0655* | nt | -0.8 | ? | nt
Oc1ccccc1C=Nn1cnn(Cc2ccccc2Cl)c1=S | nt | 0.737 | nt | nt | nt | nt
Cc1ccc(C(=O)NNC(=S)NC(=O)c2ccccc2)cc1 | 6.2 | 0.588 | 2.7 | 7.0 | -83.8* | 9.5
Cc1cc(NC(=O)CSc2nnc(C3COc4ccccc4O3)n2N)no1 (configuration not stated) | -0.3 | 0.702 | -0.6 | -4.0 | -76.5* | -0.1
CC(Cn1cnc([N+](=O)[O-])n1)=NNC(=O)COc1ccccc1Cl | nt | 0.716 | nt | nt | nt | nt
Cc1ccc(C(=O)NC(=S)NNC(=O)c2ccc([N+](=O)[O-])cc2)cc1 | -4.6 | 0.644 | -8.4 | -4.1 | -85.9* | -4.4
CC(=O)Nc1ccc2nc(NC(=O)c3ccco3)sc2c1 | -0.5 | 0.681 | -0.6 | -0.1 | 16.5 | 0.6
O=C(C=Cc1ccccc1O)c1ccccc1O | 1.8 | 0.57 | nt | -3.6 | nt | nt
COc1ccc(C=Nn2c(SC)nnc(C(C)(C)C)c2=O)c(OC)c1 | nt | 0.724 | nt | nt | nt | nt
N#Cc1cc([N+](=O)[O-])ccc1Oc1cccc(C=NNC(=O)c2cccc(Cl)c2)c1 | nt | 0.715 | nt | nt | nt | nt
COc1cccc(Oc2nnnn2-c2ccccc2)c1 | 0.5 | 0.721 | -0.8 | -11.4 | 10.0 | 0.0
CCOC(=O)CC(C)=NNC(=O)CNc1cccc(Cl)c1C | nt | 0.696 | nt | nt | nt | nt
C(=NNc1nncc2ccccc12)c1ccccn1 | nt | 0.495* | nt | nt | nt | nt
FC(F)(F)c1cccc(NC(=S)Nc2ccc(Cl)c(Cl)c2)c1 | 6.5 | 0.401* | 0.2 | -5.7 | ? | 1.4
N/C(=N\OC(=O)CCCOc1ccccc1)c1ccncc1 | 0.0 | 0.635 | -2.8 | -1.4 | -14.9 | -1.2
CCC(C)C1CN(C(C)CN2CCCC2CN2C(N)=NCC2Cc2ccccc2)C(=N)N1CCc1ccc(Cl)c(Cl)c1 (configuration not stated) | nt | 0.57 | nt | nt | nt | nt
Cc1ccc(C2(C)NC(=O)N(CC(=O)Nc3ccc4c(c3)CCC4)C2=O)cc1 (configuration not stated) | 0.8 | 0.658 | -2.1 | 6.0 | nt | 2.1
CCc1cccc2c(C(=O)CCl)c[nH]c12 | 3.2 | 0.656 | 0.7 | 4.3 | 16.5 | -1.1
CC(O)C1CN=C(N)N1CC1CCCCC1 (configuration not stated) | nt | 0.7 | nt | nt | nt | nt
CC(=NNC(=O)c1ccc(N(C)C)cc1)c1ccc(C)cc1C | nt | 0.684 | nt | nt | nt | nt
CSCCC(NC(=O)NCc1cccs1)C(=O)O (configuration not stated) | nt | 0.692 | nt | nt | nt | nt
